Screens from PubChem BioAssay.
Wnt bcat act – Wnt/beta-catenin pathway activators, primary screen, cell-based, plate reader, single point; Wnt/beta-catenin reporter cell assay, activator; activation, % at 9.35 µM; 300,000 compounds, 1.2% hits; in the data active = activation above about 30%, passing the limit was not always enough; inconclusive = no clear call, values can overlap the other calls;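 note: 0% = neutral control wells and 100% = positive control wells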
HSF1 activator – HSF-1 activators, primary screen, NIH3T3-HGL cells, MG132 stress, luminescence, single point. NIH3T3-HGL HSF-1 luciferase reporter, 8 h; 100% = twice DMSO control signal. 300,000 compounds, 1.7% hits. activation, % at 9 µM;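 active = mean replicate activation of at least 50% with a set share of replicates each reaching 50%; inconclusive = only one of those two conditions met; inactive = mean below 50% and too few replicates reaching it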;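 note: 0% = median of the neutral control wells and 100% = twice that signal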
SMARCA2 activ – SMARCA2 (BRM) function activators, primary screen, cell-based, luminescence, high throughput; MG213 cells, MMTV-luciferase reporter, dexamethasone, overnight; activation, % at 9.1 µM; 370,000 compounds, 1% hits; AID 652017, 2013; in the data active = activation above about 7.8%;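 note: 0% = vehicle wells and 100% = reference activator wells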
esBAF inh – Bmi1 luciferase reporter increase in mESCs, primary screen, esBAF inhibitor project, mouse ES cells, Bmi1 luciferase knock-in, single point | AID 602393, 2012 | 350,000 compounds, 2% hits | 24 h; 100% = twice the neutral-well signal | reporter increase, % at 12.5 µM; in the data active = activation above about 40%; inconclusive = no clear call, values can overlap the other calls;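 note: 0% = median of the plate's neutral control wells and 100% = double that signal; a rise in the Bmi1 reporter signal indicates esBAF inhibition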
HSF1 inh – HSF1 inhibitors in luciferase reporter cells, primary screen, cell-based, NIH3T3, luminescence; NIH3T3-HGL HSE-luciferase, MG132-induced, luminescence 8 h; stronger effect = lower value; activity change, negative = inhibition, % at 7.5 µM (by protocol); 300,000 compounds, 0.77% hits; AID 2098, 2009;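 active = more than half of replicate wells show activity change below -50%, luminescence cut by over half; inconclusive = some wells, but at most half, below -50%; inactive = no replicate well below -50%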;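 note: luciferase reports HSF-1 transcriptional activity via heat shock element; 0% = median of DMSO wells and -100% = zero luminescence signal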
MITF TRPM1 HTS – activators of MITF-driven TRPM1 promoter reporter, primary screen, cell-based, SK-MEL-5, luciferase, single point | 300,000 compounds, 0.75% hits | AID 588334, 2011 | activation, % at 12.5 µM | SK-MEL-5 TRPM1-promoter luciferase, 24 h; % of positive control, neutral wells = 0;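 active = mean activation of at least 80% with every replicate also reaching 80%; inconclusive = mean reaches 80% but some replicate falls short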;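 note: 0% = neutral control wells and 100% = parthenolide positive control wells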
Numbers without * were called inactive; ? = inconclusive; . = not tested or not shown. Hits are enriched below; roughly 4.3% of the tested compounds scored in any of these assays.

SMILES | Wnt bcat act | HSF1 activator | SMARCA2 activ | esBAF inh | HSF1 inh | MITF TRPM1 HTS
Cc1cccc(Nc2nc(-c3ccc(O)cc3O)cs2)n1 | 18.6 | 36.9 | 5.0 | 44.9* | 3.1 | .
Cc1ccccc1CC1(CO)CCCN(C(=O)c2ccccc2Cl)C1 (stereo not given) | 0.3 | 54.7* | -1.9 | . | 12.1 | -7.6
CC(=O)Oc1ccc(C(=O)Cc2ccc3ccccc3n2)c(O)c1C | -4.4 | 76.4* | 2.5 | . | 47.1 | 54.2
CNC[C@H]1Oc2ccc(NC(=O)Nc3ccc(F)cc3)cc2CC(=O)N([C@@H](C)CO)C[C@@H]1C | . | . | . | -2.5 | . | .
Cc1ccc(-c2cn(-c3ccccc3)c(SCC(=O)NC3CCS(=O)(=O)C3)n2)cc1C (stereo not given) | -0.3 | -30.7 | 4.6 | . | -14.6 | 99.4*
O=C(NC1CCC1)[C@H]1[C@H](CO)[C@H]2Cn3c(cccc3=O)[C@H]2N1CCc1ccccc1 | . | . | . | -5.2 | . | .
c1ccc(-c2nc(-c3nccc4ccccc34)oc2-c2ccccc2)cc1 | 26.7 | 31.0 | 4.1 | . | 5.5 | 109.3*
Cc1ccccc1-c1ccc([C@H]2[C@@H](CO)N3CCCCN(Cc4cccnc4)C[C@H]23)cc1 | . | . | . | -13.4 | . | .
COc1ccccc1-c1ccc(Nc2cccc(C(C)=O)c2)nn1 | 5.0 | 23.4 | 4.6 | 50.7* | 6.8 | 73.4
CC(C)n1cc(CN2CCCC(CNS(=O)(=O)c3cccc4cccnc34)C2)cn1 (stereo not given) | 2.0 | -71.2 | -0.5 | 4.4 | -66.2* | -1.9
COCCNC(=O)c1cccc2c(-c3cccc(C(N)=O)c3)coc12 | -0.4 | . | 4.8 | 2.1 | . | .
CCCCN1C(=O)/C(=C/C=C2\SCCN2C)SC1=S | 11.4 | 24.3 | 3.3 | . | -0.4 | 91.6*
Cc1noc(C)c1C(=O)Nc1nc2ccc(F)cc2s1 | 58.8* | . | 6.2 | 51.9* | . | 66.3
Cc1ccoc1C(=O)Nc1cccc2ccccc12 | 19.9 | 6.1 | 2.2 | 42.1* | 6.1 | 26.0
O=C(c1ccc(COc2ccc3c(c2)CCC3)o1)N1CCN(c2ccccc2)CC1 | 9.9 | 61.9* | 3.1 | 13.8 | 70.4 | 1.8
COc1ccc(C(=O)N2CCCC(c3ccccc3)C2)cc1 (stereo not given) | . | . | 3.5 | 10.4 | . | 11.8
COc1cc(CCC(=O)OCC(=O)Nc2ccc(F)c(F)c2F)cc(OC)c1OC | -2.3 | -6.7 | -0.3 | -2.0 | 3.0 | -1.6
O=C(c1ccccc1)N1CCN(c2ncccn2)CC1 | 2.6 | 22.1 | -4.2 | -4.0 | 0.2 | .
COc1ccc(S(=O)(=O)N[C@H]2CC[C@H](CCNC(=O)c3ccccc3F)O[C@H]2CO)cc1 | . | . | . | 7.8 | . | .
Cc1ccccc1-c1nc(-c2ccc(NC(=O)c3ccc(Br)o3)cc2)no1 | . | 40.3 | 1.3 | 48.6* | 15.8 | 71.1
O=C(C[C@@H]1CC[C@@H]2[C@H](COC[C@@H](O)CN2Cc2cccc(Cl)c2)O1)N1CCCCC1 | . | . | . | 1.9 | . | .
COc1ccc(/C=C2\NC(=S)N(CC3CCCO3)C2=O)c(OC)c1 (stereo not given) | 18.1 | 19.4 | 3.2 | 47.9* | 10.6 | 52.1
CCCCNC(=O)c1cc(-c2ccc(OC)cc2)on1 | . | 38.9 | -0.4 | 24.0 | 20.0 | 80.7*
O=C(C[C@H]1CC[C@@H]2[C@H](COC[C@@H](O)CN2Cc2cccc(C(F)(F)F)c2)O1)NCc1ccncc1 | . | . | . | -2.8 | . | .
Cc1ccc(S(=O)(=O)N(C)C[C@@H]2Oc3ccc(NC(=O)Nc4ccccc4)cc3C(=O)N([C@@H](C)CO)C[C@H]2C)cc1 | . | . | . | -3.6 | . | .
SMILES | Wnt bcat act | HSF1 activator | SMARCA2 activ | esBAF inh | HSF1 inh | MITF TRPM1 HTS
C[C@@H]1CN([C@H](C)CO)C(=O)c2cc(NC(=O)Nc3cccc4ccccc34)ccc2O[C@H]1CN(C)S(=O)(=O)c1cccs1 | . | . | . | -2.7 | . | .
O=C(Nc1ccccc1OC(F)F)c1cc2c(s1)CCC2 | . | . | 4.0 | 44.4* | . | 32.7
O=C(c1scc2c1CCCC2)N1CCCCC1 | 0.2 | 8.1 | -7.8 | 1.6 | -1.0 | 3.1
Cc1noc(C)c1S(=O)(=O)Nc1cccc2c1O[C@H](CN(C)C(=O)Nc1ccc3c(c1)OCO3)[C@H](C)CN([C@@H](C)CO)C2=O | . | . | . | -1.5 | . | .
CCOc1ccc(NCc2nnc(SCC(=O)Nc3nc(-c4ccccc4)cs3)n2-c2ccccc2)cc1 | -7.3 | -68.3 | -3.4 | . | -67.4* | -5.2
CCCC(=O)Nc1ccc2c(c1)C(=O)N(C)C[C@H](OC)[C@@H](C)CN(Cc1ccc(-c3ccccn3)cc1)[C@@H](C)CO2 | . | . | . | 111.8* | . | .
Brc1ccc(N=NNc2ccccc2)cc1 | 16.5 | 15.4 | 5.8 | 53.5* | 0.9 | 49.4
O=[N+]([O-])c1cccnc1NCCc1ccccc1 | 3.1 | 45.2 | -0.9 | 73.4* | 27.4 | 38.3
C=CCOc1ccc(/C=N/N2C(=O)C(CC(=O)Nc3ccc(F)cc3F)SC2=NC)cc1 (stereo not given) | -17.2 | 53.9* | -0.5 | . | 29.5 | 6.4
N#Cc1ccc(CSc2nnc(Nc3ccccc3)s2)cc1 | -6.2 | 20.1 | -4.4 | -2.7 | 12.2 | 11.7
O=C(CN1CCCC1)Nc1nc(-c2ccc3c(c2)CCN3C(=O)c2ccccc2F)cs1 | . | 18.8 | . | 20.3 | -0.8 | 9.3
COc1ccc2nc(C)cc(NCCN3CCOCC3)c2c1 | -1.6 | 2.9 | -0.3 | 0.3 | -2.0 | 18.2
O=C1SC(SC(=Nc2ccccc2)Nc2ccccc2)C(=O)N1c1ccccc1 (stereo not given) | 48.5* | 21.5 | -0.9 | . | 10.6 | 35.7
C[C@H]1CCCCO[C@H](CN(C)C(=O)C2CCCCC2)[C@@H](C)CN([C@@H](C)CO)C(=O)c2cc(NS(C)(=O)=O)ccc2O1 | . | . | . | 0.6 | . | .
Cc1cc(C)c(OCC(=O)Nc2ccc3c(c2)OCO3)cc1C | . | 18.3 | 1.3 | 33.4 | -5.0 | .
Cc1ccccc1-c1cnc2c(c1)C(=O)N([C@@H](C)CO)C[C@@H](C)[C@@H](CN(C)C(=O)c1cccnc1)O2 | . | . | . | -1.4 | . | .
C=CCn1c(SCc2cc([N+](=O)[O-])cc3c2OCOC3)nc2cc(C(=O)O)ccc2c1=O | 1.2 | 63.3* | -1.8 | . | 28.8 | 6.6
COc1ccc(CN(C)C[C@H]2OCc3cn(nn3)CCCC(=O)N([C@@H](C)CO)C[C@H]2C)cc1 | . | . | . | 2.7 | . | .
COCCNC(=O)c1ccc2ccccc2n1 | 3.3 | -2.9 | -2.6 | 4.1 | -5.0 | 1.3
COc1cccc(/C=C/c2ccccn2)c1O | 41.5* | 34.8 | 1.6 | . | 28.5 | 67.1
Cc1cc(=O)[nH]c(SCc2nnnn2-c2ccc(Cl)cc2)n1 | -3.4 | 7.6 | 0.9 | . | -4.9 | -2.9
COc1ccc2nc3oc(C(=O)N4CCCCC4)cc3cc2c1 | ? | 46.5 | 2.6 | ? | 15.0 | 84.0*
